According to PubChem BioAssay AID1159580 (chemical genetic matrix, 2015):
“And” between values parts separate entries of the source, which are not always exact repeats. Equal values may be shown once. In all, about 5,500 compounds went through this assay and about 2,000 (36%) were called active. About 18% were inconclusive and are not listed. Rule as the data show it: active = normalized growth mostly below about 0.91 (no sharp cut-off); inconclusive = no clear call, values can overlap the other calls; inactive = mostly above about 0.92. The list shows a part of the results.

Assay: chemical genetic growth profiling, strain panel (AID 1159580);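 also: tested at 20 µM; growth read once vehicle control cultures reached saturation at 30 °C; 1 = growth at the plate median or of vehicle wells; lower values mean less growth of the strain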
Details: S. cerevisiae deletion strains, growth OD

Measured: normalized growth

CC(C)NCC(O)c1cc(O)cc(O)c1 (stereo not drawn)
inactive: locus YAL013W, strain DEP1, hits give low values 1.03 | locus YAL021C, strain ccr4, hits give low values 0.974 | locus YAL026C, strain drs2, hits give low values 1 | locus YAL030W, strain snc1, hits give low values 0.994 | locus YAL040C, strain CLN3, hits give low values 1.02 | locus YBL061C, strain skt5, hits give low values 0.991 | locus YBR009C, strain hhf1, hits give low values 1.01 | locus YBR021W, strain FUR4, hits give low values 1.02 | locus YBR023C, strain chs3, hits give low values 0.984 | locus YBR171W, strain sec66, hits give low values 0.998 | locus YBR229C, strain ROT2, hits give low values 1 | locus YBR231C, strain swc5, hits give low values 0.993 | locus YBR279W, strain paf1, hits give low values 0.992 | locus YCL011C, strain gbp2, hits give low values 0.982 | locus YCL016C, strain dcc1, hits give low values 0.976 | locus YCL029C, strain bik1, hits give low values 0.983 | locus YCL061C, strain MRC1 (second series), hits give low values 1.01 | locus YCL061C, strain MRC1, hits give low values 0.991 | locus YCL069W, strain vba3, hits give low values 0.992 | locus YCR088W, strain abp1, hits give low values 0.994 | locus YDL005C, strain med2, hits give low values 1 | locus YDL035C, strain GPR1, hits give low values 1.01 | locus YDL040C, strain nat1, hits give low values 0.994 | locus YDL074C, strain BRE1, hits give low values 1.01 | locus YDL101C, strain DUN1, hits give low values 1 | locus YDL134C, strain PPH21, hits give low values 1.01 | locus YDL185W, strain tfp1, hits give low values 0.964 | locus YDL192W, strain arf1, hits give low values 0.984 | locus YDR001C, strain nth1, hits give low values 0.983 | locus YDR069C, strain doa4, hits give low values 1.01 | locus YDR101C, strain arx1, hits give low values 1.02 | locus YDR137W, strain rgp1, hits give low values 0.977 | locus YDR150W, strain NUM1, hits give low values 0.996 | locus YDR159W, strain sac3, hits give low values 1.03 | locus YDR162C, strain NBP2, hits give low values 1.01 | locus YDR195W, strain ref2 0.982 | locus YDR297W, strain sur2, hits give low values 0.989 | locus YDR318W, strain mcm21, hits give low values 0.982 | locus YDR334W, strain swr1, hits give low values 0.974 | locus YDR335W, strain msn5, hits give low values 1 | locus YDR363W, strain ESC2, hits give low values 1.05 | locus YDR388W, hits give low values 1 | locus YDR392W, strain spt3, hits give low values 0.928 | locus YDR502C, strain sam2, hits give low values 0.993 | locus YEL003W, strain gim4, hits give low values 1 | locus YEL037C, strain rad23, hits give low values 0.989 | locus YEL061C, strain CIN8 (second series), hits give low values 0.98 | locus YEL061C, strain CIN8, hits give low values 0.995 | locus YER002W, strain NOP16, hits give low values 0.991 | locus YER015W, strain faa2, hits give low values 0.988 | locus YER016W, strain bim1, hits give low values 0.999 | locus YER110C, hits give low values 0.973 | locus YER111C, strain swi4, hits give low values 0.978 | locus YER155C, strain BEM2 (second series), hits give low values 1 | locus YER155C, strain BEM2, hits give low values 1 | locus YER167W, strain BCK2, hits give low values 0.995 | locus YFR010W, strain ubp6, hits give low values 0.992 | locus YGL078C, strain dbp3, hits give low values 0.969 | locus YGL086W, strain mad1, hits give low values 1.01 | locus YGL167C, strain pmr1, hits give low values 0.991 | locus YGL173C, strain kem1, hits give low values 1 | locus YGL227W, strain vid30, hits give low values 0.995 | locus YGL240W, strain doc1, hits give low values 1.01 | locus YGL248W, strain PDE1, hits give low values 1 | locus YGL253W, strain hxk2, hits give low values 0.974 | locus YGR135W, strain pre9, hits give low values 0.949 | locus YGR229C, strain SMI1, hits give low values 1.03 | locus YGR252W, strain gcn5, hits give low values 0.963 | locus YHR013C, strain ard1, hits give low values 0.961 | locus YHR027C, strain rpn1, hits give low values 1.02 | locus YHR030C, strain SLT2, hits give low values 1.01 and 0.952 | locus YHR079C, strain IRE1 (second series), hits give low values 0.988 | locus YHR079C, strain IRE1, hits give low values 0.964 | locus YHR094C, strain hxt1, hits give low values 1 | locus YHR129C, strain ARP1, hits give low values 1 | locus YHR142W, strain chs7, hits give low values 0.967 | locus YHR200W, strain rpn10, hits give low values 0.985 | locus YIL066C, strain RNR3, hits give low values 0.997 | locus YIL073C, strain SPO22, hits give low values 0.938 | locus YIL125W, strain kgd1, hits give low values 1.01 | locus YIR030C, strain dcg1, hits give low values 0.978 | locus YJL092W, strain hpr5, hits give low values 0.988 | locus YJL095W, strain BCK1 (second series), hits give low values 0.994 | locus YJL095W, strain BCK1, hits give low values 0.986 and 0.963 | locus YJL115W, strain asf1, hits give low values 0.977 | locus YJL129C, strain trk1, hits give low values 0.983 | locus YJL134W, strain LCB3, hits give low values 1.01 | locus YJL154C, strain vps35, hits give low values 1.02 | locus YJL164C, strain tpk1, hits give low values 0.993 | locus YJL166W, strain qcr8, hits give low values 0.974 | locus YJL168C, strain set2, hits give low values 0.999 | locus YJL187C, strain SWE1 (second series), hits give low values 0.995 | locus YJL187C, strain SWE1, hits give low values 0.987
